# Reference: PubChem BioAssay (EPA / NIEHS)
# “And” between values parts separate entries of the source, which are not always exact repeats. Equal entries are not always repeated. Some structures have more than one record in an assay (separate samples or runs), and their calls can disagree. The source made the active and inactive calls. How the source made its calls: active means hit-call score of the fitted dose curve at least 0.9, where 1 is the maximum; inactive means score below 0.9.
# Assay: ATG_DR4_LXR_CIS: Attagene CIS-FACTORIAL HepG2 Assay for human Liver X Receptor (LXR), DR4 submotif (AID 2282929)
# Conditions: HepG2 Attagene DR4 cis-reporter, mRNA transcription; AC50: actives raise or lower the signal unless noted; outcome: actives raise or lower the signal unless noted
# Experimental: ATG_CIS is a cell-based, multiplexed-readout assay that uses HepG2, a human liver cell line, with measurements taken at 24 hours after chemical dosing in a 24-well plate.ATG_DR4_LXR_CIS is one of 52 assay component(s) measured or calculated from the ATG_CIS assay. It is designed to make measurements of mRNA induction, a form of inducible reporter, as detected with fluorescence intensity signals by Reverse transcription polymerase chain reaction (RT-PCR) and Capillary electrophoresis technology.Data from the assay component ATG_DR4_LXR_CIS was analyzed into 1 assay endpoint. This assay endpoint, ATG_DR4_LXR_CIS, was analyzed with bidirectional fitting relative to DMSO as the negative control and baseline of activity. Using a type of inducible reporter, measures of mRNA for gain or loss-of-signal activity can be used to understand the reporter gene at the transcription factor-level as they relate to the gene NR1H2 and NR1H3. Furthermore, this assay endpoint can be referred to as a primary readout, because this assay has produced multiple assay endpoints where this one serves a reporter gene function. To generalize the intended target to other relatable targets, this assay endpoint is annotated to the nuclear receptor intended target family, where the subfamily is non-steroidal.
# Human liver HepG2 cells are transiently transfected with multiple reporter transcription units (MRTUs) in 6-well plates using FuGene 6 reagent (Roche; 3 ml FuGene/1 mg DNA). The MRTU constructs are regulated by a cis-regulating element (promoter). […] A major difference between the CIS and TRANS system is that in CIS activities of endogenous TFs are measured, whereas the TRANS assay evaluates changes in activities of exogenous, chimeric NR-Gal4 proteins. […] At the end of 24 hour incubation, total RNA was isolated using TriZol reagent (Invitrogen). The isolated RNA is then reverse-transcribed using oligo(dT) primer and Mo-MLV reverse transcriptase (Invitrogen) with DNAse I (Ambion) treatment for 30 min. The one-tenth of the produced cDNA was amplified by PCR using Taq DNA polymerase (Invitrogen) and two reporter sequence-specific primers. The PCR products were fluorescently labeled by primer extension with 6-arboxyfluorescein (6-FAM) 5'-labeled reporter sequence-specific primer (2 min at 95 C, 20 s at 68 C and 10 min at 72 C) and these products were digested with 5U of HpaI (New England Biolabs) for 2h at 37 C. The fragments were purified using Qiaquick PCR columns (Qiagen), analyzed on an ABI 3130xL genetic analyzer (Applied Biosystems) with peak positions identified by using a set of X-rhodamine (ROX)-labeled MapMarker1000 molecular weight standards (BioVentures). The raw capillary electrophoresis data was processed using Attagraph software (Attagene).
SMILES,outcome,AC50
CCc1ccccc1O,inactive,–
CC=O,inactive,–
CC(C)(C)c1ccc(O)c(O)c1,inactive,40.8 µM (active)
OCC(F)(F)C(F)(F)C(F)(F)C(F)(F)C(F)(F)C(F)(F)C(F)(F)C(F)(F)C(F)(F)C(F)(F)C(F)(F)F,inactive,–
CCC(=O)O,inactive,–
COC(=O)C(F)(F)C(F)(F)C(F)(F)C(F)(F)C(F)(F)F,inactive,–
O=C1OC(=O)c2cc(-c3ccc4c(c3)C(=O)OC4=O)ccc21,inactive,–
CC(C)C=O,inactive,26.8 µM (active)
Cc1cc(C(C)(C)C)c(O)c(C(C)(C)C)c1,inactive,33.4 µM (active)
CCCCCCCCCCCC[N+](C)(C)Cc1ccccc1,inactive,11.1 µM (active)
CC(C)CCOCCC(C)C,inactive,–
Cc1cc(C(=C2C=CC(=Nc3ccc(S(=O)(=O)O)cc3)C=C2)c2ccc(Nc3ccc(S(=O)(=O)O)cc3)cc2)cc(S(=O)(=O)O)c1N,inactive,–
c1cc2cccc3c4cccc5cccc(c(c1)c23)c54,inactive,–
CCCCCCCCCCCC(=O)O,inactive,167 µM (active)
CCCCCCCCCCCCCC[n+]1ccccc1,inactive,–
COC(=O)C(F)(F)C(F)(F)C(F)(F)F,inactive,–
C=C(c1ccc(C(=O)O)cc1)c1cc2c(cc1C)C(C)(C)CCC2(C)C,inactive,2.99 µM (active)

SMILES,outcome,AC50
Nc1ccc(O)c(C(=O)O)c1,inactive,–
CCOC(=O)CN[C@@H](C(=O)N1CC[C@H]1C(=O)NCc1ccc(/C(N)=N/O)cc1)C1CCCCC1,inactive,–
Cc1ccc(N=Nc2c(O)ccc3ccccc23)c(C)c1,inactive,–
CC(C)[C@@H]1CC[C@@H](C)C[C@H]1O,inactive,–
C=CC(C)(CCC=C(C)C)OC(C)=O (stereo not given),inactive,–
Nc1ccn([C@@H]2O[C@H](CO)[C@@H](O)C2O)c(=O)n1 (stereo not given in full),inactive,–
O=C(CC(=O)C(F)(F)C(F)(F)C(F)(F)F)c1cccs1,inactive [setting not given],–
CC(C)c1c(C(=O)Nc2ccccc2)c(-c2ccccc2)c(-c2ccc(F)cc2)n1CC[C@@H](O)C[C@@H](O)CC(=O)O,–,136 µM (active) and 42.6 µM (active)
C[C@]12CC[C@@H]3c4ccc(O)cc4CC[C@H]3[C@@H]1C[C@@H](O)[C@@H]2O,inactive,26.3 µM (active)
C=CC(=O)OCCC(F)(F)C(F)(F)C(F)(F)C(F)(F)C(F)(F)C(F)(F)F,inactive,–
CCCCCCC(C)(C)C(=O)O,inactive,–
Cc1ccccc1OCC(=O)O,inactive,–
NC(C(F)(F)F)C(F)(F)F,inactive,–
O=C1OC2(c3ccccc31)c1cc(I)c(O)c(I)c1Oc1c2cc(I)c(O)c1I,inactive,–
CCCCCCCCCCCCOC(=O)c1cc(O)c(O)c(O)c1,–,6.4 µM (active)
CCCCc1ccc2ccccc2c1S(=O)(=O)O,inactive,–
